Screening data from PubChem BioAssay.
HP1b chromo inh – HTS for Inhibitors of HP1-beta Chromodomain Interactions with Methylated Histone Tails; AID 540317, 2011; 390,000 tested, 0.56% active; Potency, µM (highest dose often 114 µM), usual class: inhibitors; Chromobox protein homolog 1 (Homo sapiens), P83916; AlphaScreen HP1-beta / biotin-H3K9me3 peptide binding; note: nearly all actives have a fitted effect of over 70% in size
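HP1-beta protein (50 nM final) preincubated 30 min at room temperature with biotinylated H3(1-18)K9me3 peptide (50 nM) in PBS pH 7.4, 0.01% Tween-20, then compound added for 30 min. AlphaScreen streptavidin donor/nickel chelate acceptor beads (10 ug/mL final), 30 min dark, luminescence read.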
PLK1 PBD block – qHTS for Inhibitors of PLK1-PDB (polo-like kinase 1 - polo-box domain): Primary Screen; 360,000 tested, 2.8% active; Potency, µM, actives largely listed as inhibitors; Serine/threonine-protein kinase PLK1 (Homo sapiens), P53350; AID 720504, 2013; Plk1 PBD binding of FITC phosphopeptide, fluorescence polarization; note: series mostly up to about 57 µM; nearly all actives have a fitted effect of over 65% in size
JMJD2A Tudor – qHTS Assay for Inhibitors of JMJD2A-Tudor Domain; AlphaScreen JMJD2A-Tudor / H3K4me3 peptide binding; 390,000 tested, 4.4% active; AID 504339, 2011; Lysine-specific demethylase 4A (Homo sapiens), O75164; Potency, µM (series often up to 114 µM), usual class: inhibitors; note: nearly all actives have a fitted effect of over 50% in size
G9a block – qHTS Assay for Inhibitors of Histone Lysine Methyltransferase G9a. G9a H3K9 monomethylation, AlphaScreen, 2 h. Potency, µM (highest dose often 102 µM), usual class: inhibitors. 350,000 tested, 8.8% active; note: nearly all actives have a fitted effect of over 75% in size
Target sequence (Q96KQ7 913-1193 limits assumed): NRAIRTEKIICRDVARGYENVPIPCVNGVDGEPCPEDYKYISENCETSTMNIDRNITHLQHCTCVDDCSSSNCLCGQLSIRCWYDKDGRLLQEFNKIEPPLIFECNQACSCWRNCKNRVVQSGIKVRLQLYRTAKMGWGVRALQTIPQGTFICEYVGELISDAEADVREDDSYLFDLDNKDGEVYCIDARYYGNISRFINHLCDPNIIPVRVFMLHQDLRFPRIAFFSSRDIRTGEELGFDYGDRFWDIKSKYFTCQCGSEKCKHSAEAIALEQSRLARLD
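G9a (20 nM) preincubated 15 min RT with compounds, then 500 nM biotinylated H3K9 peptide and 20 uM SAM added; 2 h RT reaction. Monomethyl-H3K9 product detected by AlphaScreen with anti-H3K9me1 antibody, streptavidin donor and anti-rabbit IgG acceptor beads.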
PI5P4Ka inh – qHTS for Inhibitors of phosphatidylinositol 5-phosphate 4-kinase (PI5P4K). max response, %. PI5P4Kalpha enzyme, ADP-Glo luminescence, 60 min; active compounds read low. Phosphatidylinositol 5-phosphate 4-kinase type-2 alpha (Homo sapiens), P48426. AID 652105, 2013. 330,000 tested, 1.2% active; active = max response of -50% or lower; inconclusive = between -30% and -50%; inactive = -30% or higher; note: value at the top dose of about 77 µM
Target sequence (P48426 whole entry, looked up): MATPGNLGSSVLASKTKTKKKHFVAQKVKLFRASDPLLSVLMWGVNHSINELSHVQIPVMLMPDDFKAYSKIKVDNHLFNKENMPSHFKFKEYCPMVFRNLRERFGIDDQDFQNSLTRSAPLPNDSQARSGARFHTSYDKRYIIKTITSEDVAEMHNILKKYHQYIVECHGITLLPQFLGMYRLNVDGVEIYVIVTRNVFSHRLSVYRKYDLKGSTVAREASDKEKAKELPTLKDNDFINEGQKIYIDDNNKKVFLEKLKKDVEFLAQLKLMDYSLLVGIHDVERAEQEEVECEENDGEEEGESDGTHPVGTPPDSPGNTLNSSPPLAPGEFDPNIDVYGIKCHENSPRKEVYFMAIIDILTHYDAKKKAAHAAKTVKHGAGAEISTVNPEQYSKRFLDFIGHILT
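Quantitative HTS of the MLSMR library against PI5P4Kalpha with substrate. ATP added last at 5 microM final; room temperature, 60 minutes. Remaining ATP depleted, ADP converted and read as luminescence.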
BAZ2B block – qHTS Assay for Inhibitors of BAZ2B; Bromodomain adjacent to zinc finger domain protein 2B (Homo sapiens), Q9UIF8; AlphaScreen BAZ2B-H3K14Ac peptide displacement; Potency, µM (highest dose often 114 µM), hits mostly inhibitors; 360,000 tested, 4.4% active; note: nearly all actives have a fitted effect of over 60% in size
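BAZ2B (50 nM) with biotin-H3(5-23)K14Ac peptide (50 nM) in PBS pH 7.4, 0.01% Tween-20, preformed 30 min, then compound 30 min at room temperature; top concentration 110uM. AlphaScreen streptavidin donor/nickel chelate acceptor beads (10 ug/mL final), 20 min dark, signal read.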
A number is an active result; – = inactive; ? = inconclusive; · = not tested or not shown; ! = a repeat was not active; [ ] = remark or other dose. Rows were chosen to be rich in hits. Some 12% of all compounds tested hit in one or more screens of this group. Unless noted, calls come from the whole dose curve; as a rule, active = well fitted curve in the direction sought with a large enough effect; inconclusive = small, poorly fitted or top-dose-only effect, or another doubt; inactive = no such curve, though single readings can be large; an effect the other way counts as inactive or inconclusive.

SMILES | HP1b chromo inh | PLK1 PBD block | JMJD2A Tudor | G9a block | PI5P4Ka inh | BAZ2B block
Oc1ccc(/C=N/Nc2ccc3ccccc3c2)c(O)c1 | ? | ? | ? | 6.3µM | – | ?
CC(=O)Oc1ccc(-c2cc3c(OC(C)=O)cc(OC(C)=O)cc3oc2=O)cc1 | – | – | – | · | -56 | ·
C/C(=N\NC(=O)c1nnn(-c2nonc2N)c1CN1CCCCCC1)c1ccc(Br)cc1 | – | – | – | 50µM | – | –
CN1C2C=C3C(C#N)=C(N)C(C#N)(C#N)[C@H](c4c(F)cccc4F)[C@H]3C1CC2 (stereo partly drawn) | – | – | – | 50µM | · | ?
CCOC(=O)c1sc(NC(=O)c2ccc(OC(C)=O)cc2)nc1C | – | – | – | – | – | –
COc1ccc(-c2[nH]n(-c3ccc([N+](=O)[O-])cc3)c(=O)c2C=NCc2ccncc2)cc1 | – | – | – | – | – | –
O=C1NC(=O)/C(=C/c2ccc(-c3cccc([N+](=O)[O-])c3)o2)S1 | – | ? | ? | · | -51.2 | ?
COC(=O)c1cc2oc(C)cc2n1CC(=O)N1CCCc2ccccc21 | – | – | ? | ? | – | 89µM
COc1ccc(/C(C)=N/NS(=O)(=O)c2cc(C)ccc2C)c(OC)c1 | – | ? | –[11.4 µM] | ? | – | –
CCn1c2ccccc2c2cc(CN3CCN(Cc4ccccc4Cl)CC3)ccc21 | ? | · | 7.08µM | 3.55µM | · | 50.1µM
Cc1nn(CC(=O)Nc2ccc3c(c2)OCCO3)c(C)c1[N+](=O)[O-] | – | – | – | · | – | ·
CCC(=O)N1CCc2cc(Br)cc(S(=O)(=O)NCc3ccco3)c21 | – | – | – | 45µM | – | –
NC(=O)C1CCN(C(=O)/C=C/c2ccco2)CC1 | – | – | – | 8.9µM | – | –
CC1CCCN(C(=O)CCNC(=O)Cn2cnc3ccccc3c2=O)C1 (stereo not drawn) | – | – | – | – | – | –
N#C/C(=N/Nc1ccc(OC(F)(F)F)cc1)C(N)=S | – | – | ? | · | ? | 35µM
O=C(OCc1ccc([N+](=O)[O-])cc1)c1cc(S(=O)(=O)N2CCCCC2)ccc1N1CCOCC1 | – | – | – | ? | – | –
CCN(CC)C(=O)c1csc(Nc2cccc3ccccc23)n1 | – | – | – | 39.8µM | – | ?
CCOc1ccc(OCCC(=O)OCC(=O)Nc2ccc3c(c2)OCCO3)cc1 | – | – | – | ? | – | –
C/C(=N/NC(=O)CNC(=O)c1ccccn1)c1cccc([N+](=O)[O-])c1 | – | ? | – | 17.8µM | – | ?
CCN(CC)S(=O)(=O)c1ccc(C(=O)NCC2(N3CCOCC3)CCCCC2)cc1 | – | – | – | –[12.7 µM] | – | –
COc1ccc(OC)c(NC(=O)C2(C)CCN2Cc2ccsc2)c1 (stereo not drawn) | · | – | · | · | – | ·
Nc1nc(SCc2ccccn2)c2ncn(C3OC(CO)C(O)C3O)c2n1 (stereo not drawn) | – | – | – | · | – | ·
Nc1ccc(S(=O)(=O)Nc2nc(-c3ccccc3)cc(-c3ccccc3O)n2)cc1 | · | – | · | · | – | ·
Cc1ccccc1CNC(=O)Nc1cccs1 | ? | – | – | 7.1µM | – | –
CCN1CCN(CCC(=O)Nc2ccc(C)cc2)CC1 | – | – | – | · | – | –
SMILES | HP1b chromo inh | PLK1 PBD block | JMJD2A Tudor | G9a block | PI5P4Ka inh | BAZ2B block
O=C(CSc1nnc(CNc2cccc(C(F)(F)F)c2)n1Cc1ccco1)NCc1ccco1 | – | 30µM | –[11.4 µM] | – | – | –
O=C(CN1CCN(c2ccc(O)cc2)CC1)Nc1ccc(S(=O)(=O)N2CCCC2)cc1 | ? | – | 50µM | · | – | ·
CCC(=O)N1c2ccc(S(=O)(=O)CCC(=O)NCc3ccc(OC)cc3)cc2CC1C (stereo not drawn) | – | · | – | ? | · | ·
CC(C)(C)N=C1NN=C(c2cc3ccccc3o2)CS1 | – | – | – | 40µM | – | ?
CCn1c(SCc2ccc(F)cc2Cl)nnc1-c1nonc1NC(C)=O | – | · | – | – | · | –
CN(C)c1ccc(C(C(=O)NCC2CCCO2)N(Cc2ccccc2)C(=O)c2snc(C(N)=O)c2N)cc1 (stereo not drawn) | – | – | ? | – | – | ?
CC(=O)C1=C(C)N(CC2CC2)C(=O)N[C@H]1c1cccs1 | – | – | – | – | – | –
CC1=C([N+](=O)[O-])C(c2ccc(O)c(O)c2)NC(=O)N1 (stereo not drawn) | – | – | – | 10µM | – | –
CC(=O)Nc1ccc2ccc3cccc4ccc1c2c34 | – | – | – | – | – | –
c1ccc(C2(CNc3ccccn3)CCCC2)cc1 | – | – | – | 50.1µM | · | –
Cc1cc(C)nc(/N=C2\NC(=O)CC(C(=O)O)N2c2ccc(C)c(C)c2)n1 (stereo not drawn) | – | 23.8µM | 12.6µM | – | – | –
CCCCc1c(C)nc2ccc(Br)cc2c1SCCC#N | · | · | · | 28µM | · | –
COc1ccc(/C=C/C(=O)Nc2cc(S(=O)(=O)N3CCOCC3)ccc2N2CCCC2)cc1OC | – | – | – | – | – | ?
COc1ccc(Br)cc1/C=N/n1c(COc2ccccc2)n[nH]c1=S | – | – | – | 45µM | – | –
CC(C)CNC(=O)c1ccc(-c2ccc(F)c(F)c2)c2ccoc12 | · | – | · | · | – | ·
CC(C)(C)OC(=O)NCCc1nc(NC(=O)OCc2ccccc2)sc1C(=O)O | · | – | · | · | – | ·
Cc1cc(Cl)cc(C)c1OCCn1ccnc1 | – | – | – | – | – | –
Nc1nc(-c2ccccc2)[nH]c(=O)c1N=O | – | – | – | ? | – | 79.4µM
Cc1cc(C)c2c(CC(=O)Nc3ccc(S(=O)(=O)Nc4ncccn4)cc3)coc2c1 | – | · | – | ? | · | –
CCOCCCn1c(SCC(=O)Nc2ccccc2OC)nc2c(oc3ccccc32)c1=O | – | · | – | – | · | –
Cc1oc(-c2cccc(Cl)c2)nc1CS(=O)(=O)CC(=O)NCc1ccccc1Cl | – | · | – | – | · | ?
O=C(NCC[C@@H]1CC[C@@H](NC(=O)c2cnccn2)[C@@H](CO)O1)c1ccc2c(c1)OCO2 | · | – | · | · | – | ·
CCOC(=O)C1CCN(CCC(=O)Nc2ccccc2Cl)CC1 | – | 24µM | – | – | – | –
O=S(=O)(Nc1ccccc1)c1ccc(NS(=O)(=O)c2c(F)cccc2F)cc1 | – | – | – | 50µM | – | –
